According to ChEMBL document CHEMBL5724796, “Tm Shift (DSF) assay results for EUbOPEN Chemogenomics Library” (2024):
Non-standard residues stand in square brackets, D forms with d. Residues, ends and D or L forms follow the SMILES beside them. *: point of attachment. Benzoyl(4-tBu) = CC(C)(C)c1ccc(C(=O)*)cc1; Lys(Et2) = CCN(CC)CCCC[C@H](N)C(=O)O; Cbz = O=C(OCc1ccccc1)*; CH2Cl = ClC*; CH2F = FC*

These compounds were tested against T1, Aurora kinase A (Homo sapiens) (UniProt O14965). Conditions: Compound concentration 20.0 uM.
T1 sequence (whole entry): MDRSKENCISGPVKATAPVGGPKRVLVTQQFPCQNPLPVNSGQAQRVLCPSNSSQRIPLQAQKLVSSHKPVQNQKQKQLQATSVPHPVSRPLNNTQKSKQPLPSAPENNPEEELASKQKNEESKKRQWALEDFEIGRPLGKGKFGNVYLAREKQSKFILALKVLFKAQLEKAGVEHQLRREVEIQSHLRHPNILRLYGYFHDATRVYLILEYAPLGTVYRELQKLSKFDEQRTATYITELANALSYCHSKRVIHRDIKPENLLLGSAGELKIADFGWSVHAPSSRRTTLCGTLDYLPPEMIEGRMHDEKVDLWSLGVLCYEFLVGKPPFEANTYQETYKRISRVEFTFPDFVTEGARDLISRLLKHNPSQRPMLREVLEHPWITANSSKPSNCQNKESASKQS

| SMILES | ΔTm [°C] |
| --- | --- |
| O=C(NCC1CCOCC1)c1n[nH]cc1NC(=O)c1c(F)cccc1F | 1.73 |
| Oc1ccc(-c2c(-c3ccccc3)nn3c(C(F)(F)F)cc(C(F)(F)F)nc23)cc1 | -0.53 |
| CNC(=O)O[C@H]1COc2ccc(N3CCN(C4COC4)CC3)cc2[C@@H]1NC(=O)c1ccc(F)cc1 | -1.61 |
| CN(CCCCCCNc1ccnc2cc(Cl)ccc12)CCCCCCNc1ccnc2cc(Cl)ccc12 | -1.69 |
| COc1cc(-c2cn(C)c(=O)c3cnccc23)cc(OC)c1CN(C)CC(=O)NCCOCCOCCNc1cccc2c1C(=O)N(C1CCC(=O)NC1=O)C2=O (centres undefined) | -1.03 |
| CC(C)c1c(-c2cnn(C(C)(C)C)c2)[nH]c2c(C#N)cnn2c1=O | -0.18 |
| CS(=O)(=O)c1ccc(-c2nnc(C=Cc3nnc(-c4ccc(C#N)cc4)o3)n2-c2ccccc2Cl)nc1 | -1.63 |
| O=C(N1CCCCC1c1ccccc1)n1cc(-c2ccc(-c3cccc(CO)c3)cc2)nn1 (centres undefined) | -5.38 |
| CS(=O)(=O)c1ccc(Oc2cc(F)cc(C#N)c2)c2c1C(O)C(F)C2 (centres undefined) | -2.47 |
| NS(=O)(=O)c1cc(-c2nnn[nH]2)c(NCc2cccs2)cc1Cl | -1.94 |
| CCn1nc(C2CC2)cc1Nc1nc(C(=O)NC)nc2[nH]c3cc(-c4c(C)noc4C)c(OC)cc3c12 | -2.42 |
| COCCOCCn1nc2c(c1C)-c1c(Cl)ccc3c1c(C)c(C(=O)O)n3CCCOc1cc(cc3c(F)c(Cl)ccc13)CCc1cc(nn1C)CSC2 | 0.82 |
| CN(CC[C@@H](Oc1ccc(-c2ccccc2)cc1)c1ccc(F)cc1)CC(=O)O | -1.2 |
| Cc1ccsc1C(=CCCN1CCC[C@@H](C(=O)O)C1)c1sccc1C | -1.21 |
| O=C1Nc2ccccc2C2(CCN(CC(Cc3ccccc3)Nc3nc4ccc(F)cc4s3)CC2)N1 (centres undefined) | -2.22 |
| CCCOc1cccc(Oc2cc3c(cc2NS(=O)(=O)c2cccc(C(=O)NCCOCCOCCOCC(=O)N[C@H](C(=O)N4C[C@H](O)C[C@H]4C(=O)NCc4ccc(-c5scnc5C)cc4)C(C)(C)C)c2)n(C)c(=O)n3C)c1 | -2.91 |
| CN(CCC(Oc1ccc(-c2ccccc2)cc1)c1ccc(F)cc1)CC(=O)O (centres undefined) | -1.88 |
| C[C@]1(c2nc3c(C(N)=O)cccc3[nH]2)CCCN1 | -1.66 |
| CCN(CC)CCCC[C@H](NC(=O)[C@H](CC(C)C)NC(=O)[C@H](C)NC(=O)[C@H](Cc1ccccc1)NC(=O)c1ccc(C(C)(C)C)cc1)C(=O)N[C@@H](CO)C(=O)OC ({Benzoyl(4-tBu)}-FAL[Lys(Et2)]S-OMe) | -1.22 |
| CN1CC(=O)N2[C@H](c3ccc4c(c3)OCO4)c3[nH]c4ccccc4c3C[C@@H]2C1=O | -2.46 |

| SMILES | ΔTm [°C] |
| --- | --- |
| CC(=O)N[C@@H](Cc1ccccc1)C(=O)N[C@@H](CC(C)C)C(=O)N[C@H](C(=O)N[C@@H](CC(=O)O)C(=O)CCl)[C@@H](C)O (Ac-FLTD-CH2Cl) | -0.89 |
| CCOC(=O)Oc1c(OC)cc(C(=O)O[C@H]2C[C@H]3CN4CCc5c([nH]c6cc(OC)ccc56)[C@@H]4C[C@H]3[C@@H](C(=O)OC)[C@@H]2OC)cc1OC | -2.27 |
| COC(=O)CC[C@H](NC(=O)[C@H](C)NC(=O)OCc1ccccc1)C(=O)N[C@H](C(=O)N[C@@H](CC(=O)OC)C(=O)CF)C(C)C (Cbz-AE(OMe)VD(OMe)-CH2F) | -1.1 |
| CCN(c1cc(-c2ccc(CN3CCOCC3)cc2)cc(C(=O)NCc2c(C)cc(C)[nH]c2=O)c1C)C1CCOCC1 | -1.94 |
| Cc1cccc(N/N=C(\C(=O)c2cccs2)C(=O)C(F)(F)F)c1 | -1.9 |
| CCN(CC)c1ccc(C2=NNC(=O)C[C@H]2C)cc1[N+](=O)[O-] | -0.2 |
| CCC(=O)N1CCOc2c(cc(-c3cc(OC)cc(OC)c3)cc2C(=O)N[C@H]2CCCN(C)C2)C1 | 0.01 |
| CCN(C(=O)c1cc(F)ccc1Oc1cncnc1N1CC2(CCN(C[C@H]3CC[C@H](NS(=O)(=O)CC)CC3)CC2)C1)C(C)C | -2.26 |
| C[C@H](NC(=O)c1cn(C2(C#N)CC2)cn1)C(=O)Nc1nc(-c2cccc(-c3ccn(C)n3)c2)cs1 | 1.33 |
| N#Cc1ccc(-c2c3n(c4cccnc24)CCN(C2CC2)C3=O)cc1F | -2.3 |
| CC1(C)Cn2nc(-c3ccc(F)cn3)c(-c3ccnc4[nH]ncc34)c2CO1 | -0.55 |
| O=C(NCCCOc1ccc2[nH]c(=O)ccc2c1)N(C1CC1)[C@@H]1CCCC[C@H]1O | -2.39 |
| CC(C)(C)OC(=O)NCCCCCN(CCc1ccccc1)C(=O)n1cc(-c2ccc(OC(F)(F)F)cc2)nn1 | -2.16 |
| CCCCCCNC(=O)n1cc(F)c(=O)[nH]c1=O | -1.98 |
| CNC(=O)N1CCc2c(c(N3CCCc4cc(-c5cnn(C)c5)c(C(F)F)cc43)nn2C2CCOCC2)C1 | -1.06 |
| CNCC[C@@H](Oc1ccccc1C)c1ccccc1 | -1.68 |
| CC1C(C#N)=C(N)OC2=C1C(=O)CC(c1cccc3ccccc13)C2 (centres undefined) | -0.97 |
| Cn1nc2c(=O)n(CC3(O)CCN(C(=O)C[C@H](c4ccccc4)C(F)(F)F)CC3)cnc2c1-c1ccc(CN)cc1 | -1.86 |
| CCCCCCCCCCCCC/C=C/[C@@H](O)[C@H](CO)NC(=O)CCl | 0.17 |
